PubChem BioAssay (EPA / NIEHS)
The source made the active and inactive calls. The calls were made as follows: active = hit-call score of the fitted dose curve at least 0.9, where 1 is the maximum; inactive = score below 0.9.

Legend:
[1] = Tanguay_ZF_120hpf_BRN: Oregon State University Tanguay Lab 120 Hour Post-fertilization zebrafish Assay for Brain Region Malformation (AID 2284402)
How it was run: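 Binary brightfield scoring of brain malformation at 120 hpf in 5D wild-type larvae, chorion removed with pronase at 4 hpf. Static exposure began at 6 hpf, 28C, sealed plates, DMSO 0.64% (vol/vol) as vehicle baseline.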

[2] = Tanguay_ZF_120hpf_TCHR: Oregon State University Tanguay Lab 120 Hour Post-fertilization zebrafish Assay for Touch Responsive (AID 2284403)
How it was run: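 Binary touch-response calls are made at 120 hpf in 5D wild-type zebrafish larvae. These larvae were dechorionated with pronase and exposed singly from 6 hpf in sealed, dark plates at 28 °C with 0.64% DMSO final; dead embryos are excluded.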

[3] = Tanguay_ZF_120hpf_ANY: Oregon State University Tanguay Lab 120 Hour Post-fertilization zebrafish Assay for Any Mortality and Malformation (AID 2284404)
How it was run: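 Dechorionated Tropical 5D wild-type embryos, one per well from 6 hpf, static exposure in sealed, dark plates at 28C until 120 hpf, 0.64% DMSO final. Brightfield scoring of mortality and malformations as binary presence/absence, pooling 13 morphology endpoints.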

[4] = CCTE_Padilla_ZF_Score.Craniofacial: CCTE's 144 Hour Post-fertilization zebrafish Assay Score for Craniofacial Malformation, Padilla Lab (AID 2284405)
How it was run: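 Craniofacial defects were scored at 6 dpf by two blinded observers using stereomicroscopy. Exposure of wild-type embryos began at 6–8 hpf in sealed wells of 10% Hanks' solution at 26C, with chemical removed by rinsing at 5 dpf.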

[5] = CCTE_Padilla_ZF_Score.Edema: CCTE's 144 Hour Post-fertilization zebrafish Assay Score for Edema Malformation, Padilla Lab (AID 2284406)
How it was run: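 Edema scored at 6 dpf by two blinded observers under a stereo microscope, in single outbred wild-type larvae exposed from 6-8 hpf in sealed wells (Hanks', 26C, 14:10 h light) and chemical-free after a 5 dpf rinse.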

[6] = CCTE_Padilla_ZF_Score.Spine: CCTE's 144 Hour Post-fertilization zebrafish Assay Score for Spine Malformation, Padilla Lab (AID 2284407)
How it was run: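 Spine malformation scored at 6 dpf by two independent blinded observers under stereomicroscope, after static sealed exposure from 6–8 hpf at 26C in Hanks' solution with rinse on 5 dpf. Positive-direction fit against DMSO control.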

[7] = CCTE_Padilla_ZF_Score.Swim_bladder: CCTE's 144 Hour Post-fertilization zebrafish Assay Score for Swim Bladder Malformation, Padilla Lab (AID 2284408)
How it was run: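 Swim bladder inflation scored at 6 dpf by two blinded observers under a stereo microscope. Exposure ran from 6–8 hpf in sealed wells of 10% Hanks' at 26C, with rinsing at 5 dpf; DMSO served as baseline.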

[8] = CCTE_Padilla_ZF_Score.Position: CCTE's 144 Hour Post-fertilization zebrafish Assay Score for Position, Padilla Lab (AID 2284409)
How it was run: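 Wild-type zebrafish embryos (with chorions) exposed singly from 6–8 hpf in sealed wells of Hanks' solution at 26C, rinsed at 5 dpf. At 6 dpf, blinded assessors scored abnormal water-column position by brightfield stereomicroscopy, relative to DMSO.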

[9] = CCTE_Padilla_ZF_Score.Living: CCTE's 144 Hour Post-fertilization zebrafish Assay Score for Viability, Padilla Lab (AID 2284410);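 also: larval death at 6 dpf judged by absent heartbeat or coagulation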
How it was run: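 Mortality at 6 dpf, judged as absent heartbeat or coagulation by two blinded observers, after sealed static exposure beginning at 6–8 hpf at 26C. Larvae were rinsed free of chemical at 5 dpf, and activity was fitted relative to DMSO.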

[10] = CCTE_Padilla_ZF_Score.Tail: CCTE's 144 Hour Post-fertilization zebrafish Assay Score for Tail Malformation, Padilla Lab (AID 2284414)
How it was run: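 Tail malformations were scored at 6 dpf by two blinded assessors under a stereo microscope. Chorionated embryos had been exposed from 6-8 hpf in sealed wells of 10% Hanks' at 26 C, then rinsed free of chemical at 5 dpf.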

[11] = CCTE_Padilla_ZF_Score.Blood_pooling: CCTE's 144 Hour Post-fertilization zebrafish Assay Score for Blood Pooling, Padilla Lab (AID 2284415)
How it was run: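 Blood pooling was scored at 6 dpf under a stereo microscope by two blinded assessors, fitted upward against DMSO. Single embryos were dosed at 6–8 hpf in 10% Hanks', kept sealed at 26C (14:10 h cycle) and rinsed at 5 dpf.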

[12] = CCTE_Padilla_ZF_Score.Any: CCTE's 144 Hour Post-fertilization zebrafish Assay Score for Any Mortality or Malformation, Padilla Lab (AID 2284416)
How it was run: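 Wild-type zebrafish embryos with chorions, one per well in 10% Hanks' from 6–8 hpf, dosed in sealed plates at 26 C, 14:10 h light:dark; rinsed at 5 dpf; blinded scoring at 6 dpf for death or malformation, versus DMSO.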

[13] = CCTE_Padilla_ZF_Score.General: CCTE's 144 Hour Post-fertilization zebrafish Assay Score for General Malformation, Padilla Lab (AID 2284411)
How it was run: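 Malformation, death and hatching were scored at 6 dpf by two blinded observers under a stereo microscope. Embryos were dosed singly from 6-8 hpf in sealed plates of 10% Hanks' at 26C and rinsed on 5 dpf; DMSO baseline.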

Measured: AC50

O=S(=O)(Cl)C(F)(F)C(F)(F)C(F)(F)C(F)(F)C(F)(F)C(F)(F)C(F)(F)C(F)(F)F
active: [5] 33.5 µM | [6] 88.8 µM | [7] 12.1 µM | [8] 81.7 µM | [9] 88.8 µM | [12] 12.1 µM
not listed: [13]
inactive: all other assays above

NC(=O)C(F)(F)C(F)(F)C(F)(F)F
inactive: all assays above

NC(=O)C(F)(F)C(F)(F)C(F)(F)C(F)F
not listed: [13]
inactive: all other assays above

CO[Si](C)(CCC(F)(F)C(F)(F)C(F)(F)C(F)(F)C(F)(F)C(F)(F)F)OC
inactive: all assays above

OCC(F)(F)C(F)(F)C(F)(F)C(F)(F)C(F)(F)C(F)(F)CO
active: [4] 80.4 µM | [5] 62.9 µM | [7] 11.6 µM | [12] 62.4 µM
not listed: [13]
inactive: all other assays above

OCC(F)(F)C(F)(F)C(F)(F)C(F)(F)C(F)(F)C(F)(F)C(F)(F)C(F)(F)CO
active: [3] 16.7 µM | [7] 3.96 µM | [9] 22.2 µM | [12] 5.84 µM
not listed: [13]
inactive: all other assays above

O=C(O)CCC(F)(F)C(F)(F)C(F)(F)F
active: [12] 77.1 µM
not listed: [13]
inactive: all other assays above

OCC(F)(F)C(F)(F)C(F)(F)CO
not listed: [13]
inactive: all other assays above

OCCCCC(F)(F)C(F)(F)C(F)(F)C(F)(F)F
active: [4] 39.4 µM | [5] 29.2 µM | [7] 30.6 µM | [8] 34.1 µM | [9] 88.8 µM | [12] 29 µM
inactive: [1] | [2] | [3] | [6] | [10] | [11]

FC(F)(F)C(F)(F)C(F)(F)C(F)(F)C(F)(F)C(F)(F)CC[Si](Cl)(Cl)Cl
inactive: [1] | [2] | [3]

CCOC(=O)CC(=O)C(F)(F)C(F)(F)F
inactive: all assays above

CNS(=O)(=O)C(F)(F)C(F)(F)C(F)(F)C(F)(F)C(F)(F)C(F)(F)C(F)(F)C(F)(F)F
active: [3] 55.5 µM | [4] 85.1 µM | [5] 20.7 µM | [7] 0.606 µM | [12] 0.778 µM
not listed: [13]
inactive: all other assays above

NC(=O)C(F)(F)C(F)(F)C(F)(F)C(F)(F)C(N)=O
not listed: [13]
inactive: all other assays above

OCC(O)CC(F)(F)C(F)(F)C(F)(F)C(F)(F)C(F)(F)C(F)(F)C(F)(F)C(F)(F)F (stereo not given)
inactive: [1] | [2] | [6] | [10] | [11]
active: [3] 5.14 µM | [4] 15.7 µM | [5] 9.75 µM | [7] 6.73 µM | [8] 17.6 µM | [9] 17.7 µM | [12] 9.82 µM

O=C(O)C(F)(F)C(F)(F)C(F)(F)OC(F)(C(F)(F)F)C(F)(F)F
not listed: [13]
inactive: all other assays above

O=C(O)C(F)(F)C(F)(F)C(F)(F)C(=O)O
not listed: [13]
inactive: all other assays above

OCCCC(F)(F)C(F)(F)C(F)(F)C(F)(F)C(F)(F)C(F)(F)C(F)(F)C(F)(F)F
not listed: [13]
inactive: all other assays above

C=CC(=O)OCC(F)(F)C(F)(F)C(F)(F)COC(=O)C=C
active: [1] 4.29 µM | [3] 5.92 µM | [9] 10 µM | [12] 8.95 µM
not listed: [13]
inactive: all other assays above

C=CC(=O)OCCC(F)(F)C(F)(F)C(F)(F)C(F)(F)F
active: [7] 88.3 µM | [9] 20.9 µM | [12] 30 µM
not listed: [13]
inactive: all other assays above

C[Si](Cl)(Cl)CCC(F)(F)C(F)(F)C(F)(F)C(F)(F)C(F)(F)C(F)(F)F
not listed: [13]
inactive: all other assays above

FC(F)(F)C(F)(F)C(F)(F)C(F)(F)C(F)(F)C(F)(F)C(F)(F)CCI
inactive: all assays above

OC(O)C(F)(F)C(F)(F)F
inactive: all assays above
